According to the supplement of paper PMC10646978:
± gives the standard deviation.

Experiments:
Conditions in all cases: modulator concentration 10 µM
[1] = system: RAW-Dual (murine macrophage reporter line); assay: NF-kB reporter (SEAP) activity fold change vs agonist alone; higher = enhanced NF-kB activity
Outline: (§1)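 RAW-Dual murine macrophage reporter cells were seeded at 50 000 per well in 384-well plates and pre-incubated 1 hour at 37 °C with compound pin-transferred to 10 μM final. After 1 hour, a PRR agonist was added and cells incubated overnight. Supernatant NF-κB (SEAP, QUANTI-Blue, 620 nm absorbance) and IRF (Lucia luciferase, QUANTI-Luc, luminescence) signals were divided by the mean agonist-only control on the same plate to give fold change. Two replicate plates were averaged, with errors by propagation.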

[2] = system: RAW-Dual (murine macrophage reporter line); assay: IRF reporter (Lucia luciferase) activity fold change vs agonist alone; higher = enhanced IRF activity
Outline: as §1

[3] = system: RAW-Dual (murine macrophage reporter line); assay: viability score (confluency relative to resting cells, overnight) (fraction); higher = more viable, active = viable (0.7 or more)
Outline: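 RAW-Dual macrophages in 384-well plates were treated overnight with compound at 10 μM final. IncuCyte imaging recorded confluency, and IncuCyte software built two confluency masks across every imaged well. The viability score expresses confluency relative to resting cells and was judged against a cutoff, which a compound met only if both masks exceeded 70% of resting cells.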

[4] = agonist: CpG ODN 1826 0.5 ug/mL

Question: `O=C(NCCc1cn2ccccc2n1)c1ccccc1Br` was tested. Which NF-kB reporter [1, 4] did it give?
Answer: 0.964 ± 0.069

Question: And the NF-kB reporter ([1]; agonist: LPS 0.1 ug/mL)?
Answer: 0.943 ± 0.12

Question: And the NF-kB reporter ([1]; agonist: MPLA […])?
Answer: 1.03 ± 0.056

Question: And the IRF reporter ([2]; agonist: 3'3'-cGAMP 10 ug/mL)?
Answer: 1 ± 0.048

Question: And the IRF reporter ([2]; agonist: LPS 0.1 ug/mL)?
Answer: 1.2 ± 0.25

Question: What about the IRF reporter ([2]; agonist: MPLA […]) of the same compound?
Answer: 1.24 ± 0.32

Question: What about the viability score [3] of the same compound?
Answer: 0.975 (active)

Question: Which NF-kB reporter [1, 4] does the source give for `CCOc1ccccc1NC(=O)Nc1ccc2c(c1)CCC(=O)N2C` here?
Answer: 1.91 ± 0.14

Question: And the NF-kB reporter ([1]; agonist: LPS 0.1 ug/mL)?
Answer: 1.41 ± 0.11

Question: And the NF-kB reporter ([1]; agonist: MPLA […])?
Answer: 0.99 ± 0.057

Question: What about the IRF reporter ([2]; agonist: 3'3'-cGAMP 10 ug/mL) of the same compound?
Answer: 0.404 ± 0.025

Question: What about the IRF reporter ([2]; agonist: LPS 0.1 ug/mL) of the same compound?
Answer: 0.282 ± 0.032

Question: What about the IRF reporter ([2]; agonist: MPLA […]) of the same compound?
Answer: 0.389 ± 0.079

Question: What about the viability score [3] of the same compound?
Answer: 0.933 (active)

Question: Which results are given for `CC1=C(C(=O)OCCN(Cc2ccccc2)c2ccccc2)C(c2cccc([N+](=O)[O-])c2)C(P2(=O)OCC(C)(C)CO2)=C(C)N1` (configuration not stated)?
Answer: NF-kB reporter [1, 4]: 0.86 ± 0.2; NF-kB reporter ([1]; agonist: LPS 0.1 ug/mL): 0.475 ± 0.024; NF-kB reporter ([1]; agonist: MPLA […]): 0.543 ± 0.034; IRF reporter ([2]; agonist: 3'3'-cGAMP 10 ug/mL): 0.555 ± 0.028; IRF reporter ([2]; agonist: LPS 0.1 ug/mL): 0.917 ± 0.15; IRF reporter ([2]; agonist: MPLA […]): 0.736 ± 0.074; viability score [3]: 1 (active)

Question: For `Cl.Cl.Clc1ccc(Nc2nnc(Cc3ccncc3)c3ccccc23)cc1`, which NF-kB reporter [1, 4] is on record?
Answer: 1.04 ± 0.15

Question: And the NF-kB reporter ([1]; agonist: LPS 0.1 ug/mL)?
Answer: 1 ± 0.24

Question: And the NF-kB reporter ([1]; agonist: MPLA […])?
Answer: 1.14 ± 0.31

Question: And the IRF reporter ([2]; agonist: 3'3'-cGAMP 10 ug/mL)?
Answer: 0.628 ± 0.021

Question: What about the IRF reporter ([2]; agonist: LPS 0.1 ug/mL) of the same compound?
Answer: 1.12 ± 0.2

Question: And the IRF reporter ([2]; agonist: MPLA […])?
Answer: 0.926 ± 0.14

Question: What about the viability score [3] of the same compound?
Answer: 0.979 (active)

Question: Which results are given for `NCCCC(=O)O`?
Answer: NF-kB reporter [1, 4]: 1.18 ± 0.28; NF-kB reporter ([1]; agonist: LPS 0.1 ug/mL): 0.974 ± 0.1; NF-kB reporter ([1]; agonist: MPLA […]): 1.01 ± 0.083; IRF reporter ([2]; agonist: 3'3'-cGAMP 10 ug/mL): 0.981 ± 0.04; IRF reporter ([2]; agonist: LPS 0.1 ug/mL): 1.3 ± 0.19; IRF reporter ([2]; agonist: MPLA […]): 1.3 ± 0.14; viability score [3]: 0.995 (active)

Question: With `COc1ccc2nc(NCCCn3ccnc3)sc2c1` as the compound, how does the NF-kB reporter [1, 4] read?
Answer: 0.921 ± 0.07

Question: And the NF-kB reporter ([1]; agonist: LPS 0.1 ug/mL)?
Answer: 1.02 ± 0.11

Question: And the NF-kB reporter ([1]; agonist: MPLA […])?
Answer: 1.04 ± 0.1

Question: What about the IRF reporter ([2]; agonist: 3'3'-cGAMP 10 ug/mL) of the same compound?
Answer: 0.836 ± 0.034

Question: And the IRF reporter ([2]; agonist: LPS 0.1 ug/mL)?
Answer: 1.15 ± 0.14

Question: What about the IRF reporter ([2]; agonist: MPLA […]) of the same compound?
Answer: 1.25 ± 0.2

Question: What about the viability score [3] of the same compound?
Answer: 0.985 (active)

Question: Which results are given for `CN1[C@@H]2CC[C@H]1C[C@@H](OC(c1ccccc1)c1ccccc1)C2.CS(=O)(=O)O`?
Answer: NF-kB reporter [1, 4]: 0.95 ± 0.13; NF-kB reporter ([1]; agonist: LPS 0.1 ug/mL): 1.19 ± 0.5; NF-kB reporter ([1]; agonist: MPLA […]): 1.48 ± 0.23; IRF reporter ([2]; agonist: 3'3'-cGAMP 10 ug/mL): 0.438 ± 0.013; IRF reporter ([2]; agonist: LPS 0.1 ug/mL): 0.934 ± 0.35; IRF reporter ([2]; agonist: MPLA […]): 1.53 ± 0.15

Question: `OCCN1CCN(C(c2cccs2)c2ccc3cccnc3c2O)CC1` (configuration not stated) was tested. Which NF-kB reporter [1, 4] did it give?
Answer: 1.95 ± 0.14

Question: And the NF-kB reporter ([1]; agonist: LPS 0.1 ug/mL)?
Answer: 0.699 ± 0.036

Question: And the NF-kB reporter ([1]; agonist: MPLA […])?
Answer: 0.66 ± 0.048

Question: What about the IRF reporter ([2]; agonist: 3'3'-cGAMP 10 ug/mL) of the same compound?
Answer: 0.759 ± 0.049

Question: What about the IRF reporter ([2]; agonist: LPS 0.1 ug/mL) of the same compound?
Answer: 0.332 ± 0.027

Question: And the IRF reporter ([2]; agonist: MPLA […])?
Answer: 0.26 ± 0.021

Question: And the viability score [3]?
Answer: 0.155 (inactive)

Question: What does the source list for `O=C(NCCO)c1cc(C(=O)NCCO)cc(C(=O)NCCO)c1`?
Answer: NF-kB reporter [1, 4]: 0.964 ± 0.065; NF-kB reporter ([1]; agonist: LPS 0.1 ug/mL): 1.05 ± 0.064; NF-kB reporter ([1]; agonist: MPLA […]): 0.923 ± 0.054; IRF reporter ([2]; agonist: 3'3'-cGAMP 10 ug/mL): 0.981 ± 0.043; IRF reporter ([2]; agonist: LPS 0.1 ug/mL): 1.36 ± 0.099; IRF reporter ([2]; agonist: MPLA […]): 1.18 ± 0.29; viability score [3]: 1.01 (active)

Question: What does the source list for `O=C(CSc1nnnn1-c1ccccc1)NC12CC3CC(CC(C3)C1)C2`?
Answer: NF-kB reporter [1, 4]: 1.01 ± 0.09; NF-kB reporter ([1]; agonist: LPS 0.1 ug/mL): 0.967 ± 0.053; NF-kB reporter ([1]; agonist: MPLA […]): 0.943 ± 0.059; IRF reporter ([2]; agonist: 3'3'-cGAMP 10 ug/mL): 0.96 ± 0.054; IRF reporter ([2]; agonist: LPS 0.1 ug/mL): 1.12 ± 0.24; IRF reporter ([2]; agonist: MPLA […]): 0.933 ± 0.058; viability score [3]: 1.02 (active)

Question: With `Cc1nc(-c2ccc(S(=O)(=O)NC3CCc4nc(N(C)C)ncc4C3)cc2)co1` (configuration not stated) as the compound, how does the NF-kB reporter [1, 4] read?
Answer: 0.877 ± 0.065

Question: And the NF-kB reporter ([1]; agonist: LPS 0.1 ug/mL)?
Answer: 1.21 ± 0.1

Question: What about the NF-kB reporter ([1]; agonist: MPLA […]) of the same compound?
Answer: 1.05 ± 0.053

Question: What about the IRF reporter ([2]; agonist: 3'3'-cGAMP 10 ug/mL) of the same compound?
Answer: 1.14 ± 0.074

Question: And the IRF reporter ([2]; agonist: LPS 0.1 ug/mL)?
Answer: 1.21 ± 0.091

Question: And the IRF reporter ([2]; agonist: MPLA […])?
Answer: 1.35 ± 0.27

Question: What about the viability score [3] of the same compound?
Answer: 0.919 (active)

Question: What does the source list for `CC(=O)Nc1ccc(NC(=S)NC(=O)C=Cc2ccc(Cl)cc2)cc1`?
Answer: NF-kB reporter [1, 4]: 1.08 ± 0.069; NF-kB reporter ([1]; agonist: LPS 0.1 ug/mL): 1.09 ± 0.096; NF-kB reporter ([1]; agonist: MPLA […]): 0.946 ± 0.025; IRF reporter ([2]; agonist: 3'3'-cGAMP 10 ug/mL): 0.838 ± 0.089; IRF reporter ([2]; agonist: LPS 0.1 ug/mL): 0.932 ± 0.1; IRF reporter ([2]; agonist: MPLA […]): 0.787 ± 0.22; viability score [3]: 0.991 (active)

Question: For `O=C(O)C=Cc1ccc2c(c1)OCCO2`, which NF-kB reporter [1, 4] is on record?
Answer: 1 ± 0.077

Question: And the NF-kB reporter ([1]; agonist: LPS 0.1 ug/mL)?
Answer: 0.902 ± 0.075

Question: And the NF-kB reporter ([1]; agonist: MPLA […])?
Answer: 1.14 ± 0.12

Question: What about the IRF reporter ([2]; agonist: 3'3'-cGAMP 10 ug/mL) of the same compound?
Answer: 1.07 ± 0.059

Question: What about the IRF reporter ([2]; agonist: LPS 0.1 ug/mL) of the same compound?
Answer: 1.35 ± 0.2

Question: What about the IRF reporter ([2]; agonist: MPLA […]) of the same compound?
Answer: 1.47 ± 0.33

Question: What about the viability score [3] of the same compound?
Answer: 1.02 (active)

Question: With `N#Cc1c(-n2ncnc2-c2cccc([N+](=O)[O-])c2)sc2c1CCCC2` as the compound, how does the NF-kB reporter [1, 4] read?
Answer: 0.954 ± 0.063

Question: What about the NF-kB reporter ([1]; agonist: LPS 0.1 ug/mL) of the same compound?
Answer: 1.05 ± 0.085

Question: What about the NF-kB reporter ([1]; agonist: MPLA […]) of the same compound?
Answer: 0.932 ± 0.073

Question: And the IRF reporter ([2]; agonist: 3'3'-cGAMP 10 ug/mL)?
Answer: 0.932 ± 0.033

Question: What about the IRF reporter ([2]; agonist: LPS 0.1 ug/mL) of the same compound?
Answer: 1.46 ± 0.12

Question: And the IRF reporter ([2]; agonist: MPLA […])?
Answer: 1.2 ± 0.15

Question: What about the viability score [3] of the same compound?
Answer: 1 (active)
